Screening data: PubChem, National Center for Advancing Translational Sciences (NCATS)
Rows were chosen to be rich in hits. Some 4.2% of all compounds tested hit in one or more screens of this group.
TRPV1 potentiator: HTS Assay for Compounds that Act as Potentiators of the Vanilloid Receptor 1. TRPV1-expressing cells, Fluo-8 calcium influx, capsaicin EC20 potentiation. AID 540277, 2011. hit rate 0.02% among 320,000. potentiation, % at 8.33 µM; in the data active means potentiation above about 80%; inconclusive means between about 30% and that limit; further: 0% is about no effect
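Fluo-8 calcium influx in TRPV1-expressing cells, kinetic read (ex 480/em 520 nm). Compound added and read 3 min for agonist activity, followed by capsaicin at EC20 final and 2 min further read for enhancement.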
D1 potentiator: Potentiators of Human D1 Dopamine Receptor: qHTS; D(1A) dopamine receptor (Homo sapiens), P21728; HEK293 TREx D1 cells, calcium flux, dopamine EC20 potentiation; potentiation, % at 10 µM; hit rate 0.036% among 360,000; AID 504651, 2011; in the data active means potentiation above about 30%; further: 0% is about no effect
Target sequence (P21728 whole entry, looked up): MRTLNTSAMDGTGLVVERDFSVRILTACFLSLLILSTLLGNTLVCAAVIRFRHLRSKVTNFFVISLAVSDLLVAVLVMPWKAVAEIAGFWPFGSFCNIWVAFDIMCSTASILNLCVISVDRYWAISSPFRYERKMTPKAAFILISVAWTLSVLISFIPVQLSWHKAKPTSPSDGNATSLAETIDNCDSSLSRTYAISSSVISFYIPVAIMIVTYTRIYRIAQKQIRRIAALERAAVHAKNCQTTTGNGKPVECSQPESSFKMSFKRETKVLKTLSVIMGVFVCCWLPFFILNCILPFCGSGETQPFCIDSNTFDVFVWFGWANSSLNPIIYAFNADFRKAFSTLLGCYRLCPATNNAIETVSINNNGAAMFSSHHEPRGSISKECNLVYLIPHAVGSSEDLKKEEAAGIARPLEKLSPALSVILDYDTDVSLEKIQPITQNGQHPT
D1 antagonist: Antagonist of Human D 1 Dopamine Receptor: qHTS; D(1A) dopamine receptor (Homo sapiens), P21728; HEK293 TREx D1 cells, calcium flux, dopamine EC80; stronger effect = lower value; activity change, negative = inhibition, % at 10 µM; hit rate 3.2% among 360,000; AID 504652, 2011; in the data active means activity change below about -30%; further: on the % scale 0 is the no-effect control and ±100 the full control effect
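After overnight tetracycline induction at 30 C, force-coupled D1 HEK293 cells took up a no-wash calcium dye at room temperature. Compounds were added and monitored 180 s, and the response to EC80 dopamine was then recorded.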
D1 agonist: Allosteric Agonists of the Human D1 Dopamine Receptor: qHTS; D(1A) dopamine receptor (Homo sapiens), P21728; HEK293 T-REx D1 cells, calcium flux, agonist mode; activation, % at 2 µM; hit rate 1% among 360,000; in the data active means activation above about 30%; further: 0% is about no effect
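Inducible HEK293 T-REx D1 cells, force-coupled to calcium signalling, were plated at 4000 cells/well with tetracycline and held overnight at 30 C. After no-wash calcium dye loading, compound-evoked calcium rise over 180 s flagged agonists.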
TRPV1 ag: HTS Assay for Compounds that Act as Agonists of the Vanilloid Receptor 1; Transient receptor potential cation channel subfamily V member 1 (Homo sapiens), Q8NER1; TRPV1-expressing cells, Fluo-8 calcium influx, agonist mode; activation, % at 8.33 µM; hit rate 0.19% among 320,000; AID 540275, 2011; in the data active means activation above about 80%; inconclusive means between about 30% and that limit; further: 0% is about no effect
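Cells expressing TRPV1 were dye-loaded with Fluo-8 and read kinetically: 10 s baseline, 3 min after compound (agonist portion), then 2 min after EC20 capsaicin (allosteric enhancer portion). Calcium-bound dye fluorescence at 480/520 nm.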
* hit, by the source's call; ? = inconclusive; / = no result given; ! = not active in a repeat.

SMILES	TRPV1 potentiator	D1 potentiator	D1 antagonist	D1 agonist	TRPV1 ag
Cc1cc(C)c(S(=O)(=O)Nc2nnc(C)s2)c(C)c1	-1.8	-2.3	-33.7*	2.8	1.1
O=C(C1=NN(c2ccccc2)C2C(=O)N(c3ccc(Cl)cc3)C(=O)C12)c1ccccc1 (stereo unspecified)	?	7.2	-14.1	192.3*	-2.0
CC(NC(=O)CCSCCC(=O)NC(C)c1ccccc1)c1ccccc1 (stereo unspecified)	-26.6	-2.0	-45.1*	0.6	-0.8
CCOc1ccc(C2=NC(c3cccs3)=Nc3ccc(CC)cc3N2)cc1OCC	/	7.4	-2.2	6.7	/
COCCn1cnnc1SCC(=O)Nc1cccc(S(=O)(=O)N(C)c2ccccc2)c1	-4.4	-1.0	-0.8	1.1	-2.1
O=[N+]([O-])c1cc([N+](=O)[O-])c(Oc2c(F)cccc2F)cc1NN1CCCCC1	-22.4	5.0	-14.5	2.0	?
Cc1ccccc1-c1cc(C(=O)N/N=C/c2cccnc2)c2ccccc2n1	5.6	-3.6	4.9	0.5	8.8
Cc1cc(Cl)ccc1OCC(=O)Nc1ccc2oc(=O)ccc2c1	-6.5	-10.9	-29.2	7.6	19.3
CN(CC(=O)Nc1ccc([N+](=O)[O-])cc1Br)Cc1c(F)cccc1Cl	12.3	0.9	-32.5*	11.7	4.6
O=C1CCC/C1=C\Nc1ccc(Cl)c([N+](=O)[O-])c1	-19.7	-2.4	-39.6*	8.5	27.4
COc1cc(-c2nnc(-c3ccc(S(=O)(=O)c4ccccc4)cc3)o2)cc(OC)c1OC	0.6	0.5	-31.1*	0.7	-0.8
O=C(O)c1ccc(/C=C2\SC(=S)N(Nc3ccccc3)C2=O)cc1	8.4	-2.2	-14.5	1.5	-3.0
Cc1c(Cl)cccc1NC(=O)N1CCC(CN2CCCC2)CC1	/	-0.1	-15.2	0.7	/
Clc1ccc(-c2cc(COc3ccccc3)on2)cc1	-3.3	5.1	11.2	35.2*	15.8
CC(C)(C)c1ccc(S(=O)(=O)NCc2ccc3c(c2)CCN3C(=O)c2ccccc2)cc1	/	1.7	-4.4	5.5	/
COC(=O)c1ccc(NC(=S)N2CCN(Cc3ccccc3)CC2)cc1	?	-5.9	-42.7*	16.7	3.5
Cc1cccc(N2CCN(Cc3cc(=O)oc4cc(C)ccc34)CC2C)c1 (stereo unspecified)	/	0.6	-0.5	-0.4	/
COc1ccccc1NC(=O)c1cc(=O)c2ccc(C)c(C)c2o1	/	0.7	4.7	-0.3	/
Cc1nc(-c2ccccc2)sc1-c1ccc(SCC(=O)NCc2ccccc2Cl)nn1	/	1.0	-3.5	2.6	/
Cc1ccc(/C=C2/Sc3ccc(C(=O)N4CCN(c5ccccn5)CC4)cc3NC2=O)cc1	2.5	-4.4	-46.0*	4.1	-2.7
COc1cc(C2CC(=O)Nc3c2c(=O)[nH]c2nc4ccccc4n32)ccc1O (stereo unspecified)	/	-4.5	-48.8*	0.1	/
C#CCOCCOCCOCCNc1nc(N2CCN(C(=O)CCCCCCCCCCNC(=O)[C@H](CCCCN)n3cc(C)nn3)CC2)nc(N2CCN(C(=O)CCCCCCCCCCNC(=O)[C@H](CCCCN)n3cc(CCCC(=O)O)nn3)CC2)n1	18.6	-3.2	14.2	30.4*	-4.2
Cc1nc2sc(C(=O)c3ccccc3)c(N)c2c(C)c1C	-0.4	-3.4	2.6	0.1	1.8
CCN1CCN(c2ccc(NC(=O)Cc3ccccc3)cc2)CC1	15.5	-6.5	-61.9*	3.3	-0.3
COc1ccc(NC(=O)CSC2=Nc3ccccc3C3=NC(CCC(=O)NCc4ccco4)C(=O)N23)cc1 (stereo unspecified)	/	7.8	45.1	2.6	/
SMILES	TRPV1 potentiator	D1 potentiator	D1 antagonist	D1 agonist	TRPV1 ag
S=C(Nc1ccccc1)N1N=CCC1c1ccccc1 (stereo unspecified)	-7.3	-4.5	/	2.1	-0.7
Cc1ccc(C(=O)NC(=S)NNC(=O)c2ccccc2)cc1	-19.2	-5.2	-41.8*	200.0*	24.7
CCN(CC)S(=O)(=O)c1cc(NC(=O)Cn2cnc3ccccc3c2=O)ccc1C	-4.0	-1.3	6.7	10.5	0.2
Cc1ccc(-c2nnc(Nc3ccc(Cl)c(Cl)c3)c3ccccc23)cc1S(=O)(=O)NCCO	/	-1.6	-49.2*	5.8	/
O=C(COC(=O)/C=C/c1ccc(C(F)(F)F)cc1)NC1CC1	-17.7	1.0	-25.8	8.6	?
Cc1ccc(C)c(OCC(=O)Nc2ccc(N3CCOCC3)cc2)c1	?	-2.0	0.4	6.3	4.5
COc1cc(CNCc2cccnc2)ccc1OCc1ccccc1	0.5	-1.9	4.3	13.8	-3.5
Cc1ccc(CCNS(=O)(=O)c2c(C)nc3sc(C)c(C)n3c2=O)cc1	/	1.1	-0.9	1.7	/
Cc1cccc(-n2nnnc2SCc2csc(-c3ccccc3)n2)c1	?	-1.8	-26.4	42.1*	-6.2
COc1ccc(OC)c(CN2CCN(Cc3cccc4ccccc34)CC2)c1	-7.1	-15.2	-67.3*	2.4	-2.3
Cn1c(=O)[nH]c(=O)c2c1nc(SCC(O)CO)n2Cc1ccccc1Cl (stereo unspecified)	2.9	-3.2	-64.0*	0.8	-1.0
COc1ccc(/C=C(/NC(=O)c2ccco2)C(=O)N2CCCCCC2)cc1OC	10.5	-1.9	29.3	35.8*	-0.6
O=c1[nH]c(=O)n(Cc2ccccc2)c2nc(-c3cccs3)n(CCO)c12	23.3	-3.5	2.2	0.2	3.0
COCCn1c(SCC(=O)c2c(N)n(C3CC3)c(=O)[nH]c2=O)nc2ccccc21	-8.7	-4.4	-41.1*	1.5	0.5
CCNc1nc(C#N)nc2c1ncn2-c1cccc(Cl)c1	/	-5.3	-9.7	1.2	/
CCCC(=O)NCc1ccc2c(c1)cc(C)n2C	-7.7	-2.6	-2.5	3.2	1.2
Cc1ccc2c(c1)C1CN(C)CCC1N2C(=O)Nc1ccc(Cl)cc1 (stereo unspecified)	-17.5	-12.1	-72.9*	36.4*	14.2
CCNC(=S)N1CCN(c2nc(-c3ccc(F)cc3)cs2)CC1	-2.9	-4.6	4.0	2.9	?
Cc1cccc(-n2nnnc2S(C)(=O)=O)c1	/	-1.4	-51.5*	3.8	/
CCN(CC)CCCNC(=O)CN1N=C(c2ccccc2)CCC1=O	/	-1.4	-13.0	-3.4	/
CCCn1c(CCC(=O)Nc2cc(C(=O)OC)cc(C(=O)OC)c2)nc2cccnc21	/	-3.0	-14.7	4.0	/
CCOc1c(OC(C)=O)ccc(/C=C/c2ccc3cccc(OC(C)=O)c3n2)c1[N+](=O)[O-]	1.3	-8.2	-25.3	1.5	-1.8
COCCNC(=O)CCCn1c(SCC(=O)c2ccc(F)cc2)nc2c(sc3ccccc32)c1=O	/	-1.6	2.1	-0.4	/
CC1CCCC(C)N1CCCNC(=O)c1ccc2c(c1)NC(=O)c1ccccc1S2 (stereo unspecified)	1.7	-7.7	-6.7	2.6	-3.2
COc1ccccc1/C=C/C=C1\Oc2c(ccc(O)c2CN(C)C)C1=O	-2.5	-12.1	9.2	103.3*	15.2
O=C(NCCN1C(=O)S/C(=C\c2ccc(Cl)c(Cl)c2)C1=O)c1cnccn1	1.7	-1.4	-5.4	-0.6	0.5
CN1CCN(CCC=C2c3ccccc3Sc3ccc(S(=O)(=O)N(C)C)cc32)CC1	-0.4	-2.8	-97.5*	39.7*	1.6
